Data published in PubChem BioAssay (NCATS).
Where “and” joins values, the source holds several entries; their conditions need not be identical. Equal values may be shown once. Records with an inconclusive call do not appear. Calls of active or inactive are those of the source. Calls come from the whole dose curve; as a rule, active = well fitted inhibition curve with a large enough effect in the main read-out, with a control signal flat (not every such curve was filed as active); inconclusive = small, poorly fitted or top-dose-only effect, or effect the other way, or a change in a side signal; inactive = no such curve, though single readings can be large or run the other way.

Assay: Nrf2 qHTS screen for inhibitors: Validation (AID 493153); for activity change, negative = inhibition: % of control where 0% means no effect
Conditions: A549 ARE-Fluc reporter, 18-24 h; viability change: measured here: cytotoxicity max response; luciferase luminescence, at 46.1 µM (top of the series); activity change, negative = inhibition: at the top concentration
Method in brief: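 A549 cells carrying ARE-firefly luciferase reporter, 5000 cells/well in 5% FBS OPTI-MEM, treated with compound over a concentration series for 18-24 h at 37 C. Luciferase luminescence gave Nrf2 activity; CellTiter-Fluor fluorescence gave viability.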

| Structure (SMILES) | activity change, negative = inhibition | viability change | outcome |
| --- | --- | --- | --- |
| O=C1NC(=O)C(c2ccccc2)(c2ccccc2)N1 | 1.93% (inactive) | -3.24% | – |
| COc1ccccc1N1CCN(CCCNc2cc(=O)n(C)c(=O)n2C)CC1 | 6.83% (inactive) | -8.38% | – |
| CCCCCN(C)CCC(O)(P(=O)(O)O)P(=O)(O)O | 6.83% (inactive) | -4.22% | – |
| COC(=O)[C@@H]1[C@H]2C[C@H]3c4[nH]c5ccccc5c4CCN3C[C@@H]2CC[C@@H]1O | 3.93% (inactive) | 2.98% | – |
| CCN(CC)CCNC(=O)c1ccc(N)cc1 | -27.9% (inactive) | -14% | – |
| O=C(NCCN1CCOCC1)c1ccc(Cl)cc1 | 1.22% (inactive) | -1.31% | – |
| CC(=O)CCCCn1c(=O)c2c(ncn2C)n(C)c1=O | -2.08% (inactive) | -8.24% | – |
| CC(=O)c1ccc(S(=O)(=O)NC(=O)NC2CCCCC2)cc1 | -12.8% (inactive) | 1.61% | – |
| CCN(CC)C(=O)c1ccc(O)c(OC)c1 | 2.42% (inactive) | 8.03% | – |
| CCN(CC)CCOC(=O)c1ccc(N)cc1 | -5.97% (inactive) | 0.523% | – |
| CN(C)CCC(c1ccccc1)c1ccccn1 (stereo not given) | 5.97% (inactive) | 3.7% | – |
| CC(C)NCC(O)COc1cccc2[nH]ccc12 (stereo not given) | 5.99% (inactive) | 3.18% | – |
| CCN1CCC[C@H]1CNC(=O)c1cc(S(N)(=O)=O)ccc1OC | 0.264% (inactive) | -14.1% | – |
| C[N+](C)(C)CCCCCC[N+](C)(C)C | – | -1.95% and 3.05% | inactive |
| Cc1cccc(C)c1OCC(C)N (stereo not given) | 2.47% (inactive) | -6.18% | – |
| CCCNC(=O)NS(=O)(=O)c1ccc(Cl)cc1 | -7.83% (inactive) | -0.767% | – |
| O=C1NCC2(CCN(CCc3ccccc3)CC2)O1 | 3.36% (inactive) | 1.8% | – |
| NCCS | -9.02% (inactive) | -10.7% | – |
| NC(N)=Nc1nc(CSCC/C(N)=N/S(N)(=O)=O)cs1 | -5.08% (inactive) | -0.651% | – |
| Clc1ccc(Cn2c(CN3CCCC3)nc3ccccc32)cc1 | 5.18% (inactive) | 1.98% | – |
